Screens as filed in PubChem BioAssay.
Shown is part of a subset that was picked to be rich in hits.
Marburg entry inh – qHTS for inhibitors of binding or entry into cells for Marburg Virus | Marburg virus pseudotyped entry inhibition, cell reporter | Potency, µM (top dose mostly 37.8 µM), for the others: at the highest dose activity change, negative = inhibition, usual class: inhibitors | 300,000 compounds, 1.8% hits | AID 540276, 2011; calls by dose curve; tested in HEK293 cells; further: potency means the concentration at half of the fitted maximal effect; on the % scale 0 is the no-effect control and ±100 the full control effect
AMA1 RON2 block – qHTS for Inhibitors of AMA1-RON; Towards Development of Antimalarial Drug Lead: Primary Screen; Potency, µM (top dose mostly 58.2 µM), for the others: at the top dose activity change, negative = inhibition, usual class: inhibitors; Plasmodium falciparum AMA1 (3D7) - RON2 peptide interaction; 360,000 compounds, 0.2% hits; AlphaScreen AMA1-biotinylated RON2 peptide binding; active means well fitted inhibition curve with a large enough effect; inconclusive means small, poorly fitted or top-dose-only effect; inactive means no such curve, though single readings can be large or run the other way;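 further: potency means the concentration at half of the fitted maximal effect; 0% = vehicle wells and -100% = peptide control; nearly all actives have a fitted effect of over 45% in size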
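AMA1 (3D7) with his tag at 25 nM final met compounds first, then biotinylated RON2 peptide at 25 nM; detection used donor plus acceptor beads, 10 µg/mL apiece, read by AlphaScreen after 30 min at room temperature.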
Shiga inhibitor – A qHTS for Small Molecule Inhibitors of Shiga Toxin; Vero cells, Shiga toxin protein synthesis inhibition reporter; 290,000 compounds, 9.2% hits; inhibition, % at 38.7 µM; AID 2315, 2010; in the data active means inhibition mostly above about 28%, no sharp cut-off; inactive means mostly below about 43%; further: 0% is about no effect
CHX counter – Cycloheximide Counterscreen for Small Molecule Inhibitors of Shiga Toxin; max response, %; 300,000 compounds, 12% hits; cell reporter, cycloheximide protein synthesis inhibition counterscreen; AID 2314, 2010; in the data active means max response mostly above about 13%, no sharp cut-off; inactive means mostly below about 14%; further: read at 38.3 µM for the half of the compounds with a filed dose; 0% is about no effect
Lassa entry inh – qHTS for Inhibitors of binding or entry into cells for Lassa Virus | Lassa virus pseudotype entry inhibition, cell reporter | Potency, µM (titrated, usually from 37.9 µM), for the others: at the highest dose activity change, negative = inhibition, hits mostly inhibitors | 300,000 compounds, 1.2% hits | AID 540256, 2011; calls by dose curve; tested in HEK293 cells; further: potency means the concentration at half of the fitted maximal effect; on the % scale 0 is the no-effect control and ±100 the full control effect; nearly all actives have a fitted effect of over 50% in size
* marks the source's active call; other numbers are inactive results; ? = inconclusive; . = no result given; [ ] = dose if it differs, or a comment.

SMILES | Marburg entry inh | AMA1 RON2 block | Shiga inhibitor | CHX counter | Lassa entry inh
O=C(C1Cc2ccccc2CN1S(=O)(=O)c1cccs1)N1CCCCC1 (centres undefined) | 2% | 8% | -3 | 9.5* | 16%
O=C(O)Cn1cnc2ccccc2c1=O | 1% | 1% | -17 | -7 | 14%
CC1CCC(NC(=O)CSc2nncn2C)CC1 (centres undefined) | 3% | 9% | . | . | 11%
CSc1ccc(-c2sc(Nc3ccccc3)n[n+]2-c2ccccc2)cc1 | . | -23% | 53* | 36* | .
O=C(Nc1ccc(N2CCN(C(=O)c3ccccc3F)CC2)cc1)c1cncc(Br)c1 | ? | -7% | -21 | 3 | ?
Cc1ccc(Nc2sc(C(=O)c3ccccc3)c(N)c2S(=O)(=O)c2ccccc2)cc1Cl | -25%[46.1 µM] | . | . | . | ?
COc1c(C(=O)Nc2nnc(C3CC3)s2)csc1Cl | . | 0% | 54* | 36* | .
O=C(NC1CCCCCCC1)c1ccc(Br)cc1 | ? | -6% | . | . | ?
COc1cccc(-c2ccc(SCC(=O)NC3CCCCC3)nn2)c1 | -1% | 19% | 14 | 20* | ?
CN1C(=O)N(CC(=O)N2CCN(c3ccccc3F)CC2)C(=O)C12CCCCC2 | . | -23% | . | . | .
CN(C)S(=O)(=O)c1ccc(C(=O)OCc2ccc([N+](=O)[O-])cc2)cc1 | . | -5% | 18 | 13* | .
Cc1cc(OCC(=O)Nc2ccncc2)c(C)cc1Br | -15% | 13% | -4 | -1 | 0%
CCN(CC(=O)NCc1ccc(Cl)cc1)C(=O)c1ccc(C#N)cc1 | . | -3% | -2 | 3 | .
Cc1ccc(Nc2nc(-c3sc(C)nc3C)cs2)cc1 | . | -14% | 58* | 25* | .
O=C(NC1CCCCC1)C(c1ccncc1)n1c(=O)c(-c2cc3ccccc3[nH]2)nc2ccccc21 (centres undefined) | . | 37% | . | . | .
Clc1ccc2c(SCC3CO3)c3ccccc3nc2c1 (centres undefined) | ? | 10% | . | . | 20µM*
Cc1ccc(NC(=O)c2csnn2)c(C)c1 | 1% | 21% | 32 | 22* | 25%
O=c1[nH]c(CSc2nc3ccccc3s2)nc2ccccc12 | . | 0% | 52* | 30* | .
Cc1ccc(Oc2ccc(NC(=O)c3ccco3)cc2)cc1 | ? | 2% | 99* | 67* | ?
CC(C)C(=O)Nc1ccc(-c2nc3ncccc3o2)cc1 | . | -4% | 41* | 29* | .
Cc1ccc(OCCN(C)C(=O)c2cc(COc3ccc(F)cc3F)on2)cc1 | 22% | 17% | 33 | 13* | -2%
Fc1ccc(NC(=S)Nc2cccc3ccccc23)cc1F | . | 103% | 45* | 46* | .
COc1ccc(-c2cc3nc(C)cc(-c4ccc(OC)cc4)n3n2)cc1 | . | 110% | . | 4 | .
Cc1nc2c(-c3ccc(F)cc3)cnn2c(N)c1-c1ccc(F)cc1 | 5µM* | 83% | 93* | 61* | -23%[46.1 µM]
CCOC(=O)/C(C#N)=C/c1c[nH]c2ccccc12 | ? | 6% | 81* | 28* | ?
Cc1cc(S(=O)(=O)NCCCN2CCOCC2)ccc1Br | . | -13% | . | . | .
CC(C)(C)NC(=O)C(c1ccc(O)cc1)N(C(=O)CCC(=O)Nc1nccs1)c1cccc(F)c1 (centres undefined) | 2.3µM* | -5% | -12 | 3 | 0%[46.1 µM]
CCN(c1ccccc1)S(=O)(=O)c1ccc(Cl)c(NC(=O)COC(=O)c2ccc(O)cc2)c1 | -12% | 8% | 20 | 0 | ?
CCCCNC(=O)c1cnc2sc(N3CCCCCC3)nn2c1=O | . | . | . | . | 1%[46.1 µM]
COc1cc(C=NNc2ccccc2[N+](=O)[O-])cc(OC)c1OC | . | -10% | . | . | .
